We go through 31 molecules from PubChem BioAssay (EPA / NIEHS).

The term AC50 denotes the midpoint of the concentration-response curve, whichever way the signal moves.

Active and inactive are the calls of the source. Rule for the calls: active = hit-call score of the fitted dose curve at least 0.9, where 1 is the maximum; inactive = score below 0.9.

Sequence of Cellular tumor antigen p53 (Homo sapiens) (P04637 whole entry, looked up, the tested form may be a part): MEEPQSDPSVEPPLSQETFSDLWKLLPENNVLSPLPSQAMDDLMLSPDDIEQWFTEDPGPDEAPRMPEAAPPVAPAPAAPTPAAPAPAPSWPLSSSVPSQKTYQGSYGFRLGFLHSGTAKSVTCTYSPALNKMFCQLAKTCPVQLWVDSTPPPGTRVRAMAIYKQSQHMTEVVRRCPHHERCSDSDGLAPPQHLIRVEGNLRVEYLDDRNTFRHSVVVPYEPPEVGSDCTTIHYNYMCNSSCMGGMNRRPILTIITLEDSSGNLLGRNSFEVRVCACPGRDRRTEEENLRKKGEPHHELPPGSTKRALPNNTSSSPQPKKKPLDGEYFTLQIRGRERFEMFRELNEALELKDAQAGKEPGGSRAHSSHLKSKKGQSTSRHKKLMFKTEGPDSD

One experiment has as its target Cellular tumor antigen p53 (Homo sapiens) (UniProt P04637). The experiment is described as follows: ATG_p53_CIS: Attagene CIS-FACTORIAL HepG2 Assay for human p53 Transcription Factor (AID 2282994). The following applies: HepG2 p53 cis-element reporter, Attagene mRNA; actives raise or lower the signal. Summed up: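 In HepG2 cells, reporter transcription units under cis-regulatory promoters were transiently introduced. Following 24 h treatment, RNA was processed to labelled, digested cDNA fragments read by capillary electrophoresis; fitting was bidirectional versus DMSO.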
For `OCCCc1cccnc1`, the molecule was called inactive.

For `OC(O)C(F)(F)C(F)(F)F`, the AC50 is 121 µM (active).

In the case of `COC(F)(C(F)F)C(F)(F)F` (stereo not drawn), the result was inactive.

`Nc1cccnc1N`: the outcome was inactive.

Consider `Nc1c(Br)cc([N+](=O)[O-])cc1Br`, for which the outcome was inactive.

Take `CCC(Cc1c(I)cc(I)c(N)c1I)C(=O)O` (stereo not drawn): the molecule was called inactive.

As for `CCC/C=C/CO`, the result was inactive.

Regarding `O=C(Cl)c1ccc(Cl)cc1Cl`, the outcome was inactive.

With `C[C@]12CC[C@H]3C(=CCc4cc(O)ccc43)[C@@H]1CCC2=O`, the call was inactive.

In the case of `CN(N=O)C(=O)N[C@@H]1[C@@H](O)[C@H](O)[C@@H](CO)O[C@@H]1O`, the call was inactive.

For the molecule `O=C1c2c(O)ccc(Nc3ccc(CCO)cc3)c2C(=O)c2c([N+](=O)[O-])ccc(O)c21`, the outcome was inactive.

On to `Nc1cc([N+](=O)[O-])cc(Cl)c1O`, for which the molecule was classed as inactive.

For `CC(=O)CCC(C)C`, the molecule was classed as inactive.

Turning to `CCOC(=O)CC(=O)C(F)(F)C(F)(F)F`, the result was inactive.

Consider `O=S(=O)(O)CCC(F)(F)C(F)(F)C(F)(F)C(F)(F)F`, for which the molecule was classed as inactive.

As for `CCc1cc(Cc2cc(CC)c(N)c(CC)c2)cc(CC)c1N`, the concentration at half-maximal activity (AC50) was 27.2 µM (active).

Take `CCN=c1cc2oc3cc(NCC)c(C)cc3c(-c3ccccc3C(=O)OCC)c-2cc1C`: the AC50 is 1.56 µM (active).

For `Cc1ccc2c(c1)OCC(=O)CO2`, the molecule was classed as inactive.

In the case of `CCn1c2ccccc2c2ccccc21`, the molecule was classed as inactive.

For the molecule `CCCCCCCCn1sc(Cl)c(Cl)c1=O`, the AC50 is 11.1 µM (active).

Turning to `O=S(=O)(O)c1ccc(Cl)cc1`, the outcome was inactive.

Turning to `Cc1ccc(S(=O)(=O)C(I)I)cc1`, the AC50 is 8.91 µM (active).

With `CC(=O)c1ccccc1N`, the molecule was called inactive.

For `CSc1ccc(O)cc1C`, the outcome was inactive.

Turning to `C=C(C)CCCC`, the molecule was called inactive.

As to `CCOC(=O)CCC(C)=O`, the molecule was called inactive.

Read-out in the next experiment: not listed separately
The experiment is described as follows: BSK_3C_TissueFactor: BioMAP Diversity Plus: 3C Assay for Tissue Factor Biomarker Activity (AID 2282997). The following applies: BioMAP 3C HUVEC, tissue factor biomarker readout; actives raise or lower the signal. Summed up:
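After a 24 h chemical exposure of primary human umbilical vein endothelial cells, Tissue Factor levels were quantified by ELISA.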
On to `OC(O)C(F)(F)C(F)(F)F`, for which the result was inactive.

With `Brc1nc2ccccc2s1`, the result was inactive.

On to `COC(F)(C(F)F)C(F)(F)F` (stereo not drawn), for which the result was inactive.

As for `OCCCCC(F)(F)C(F)(F)C(F)(F)C(F)(F)F`, the result was inactive.

As for `C[C@]12CC[C@H]3C(=CCc4cc(O)ccc43)[C@@H]1CCC2=O`, the outcome was inactive.

For the molecule `O=C1C=CC(=O)N1c1ccc(Cc2ccc(N3C(=O)C=CC3=O)cc2)cc1`, the half-maximal activity concentration (AC50) is 5.47 µM (active).

Consider `O=C1c2c(O)ccc(Nc3ccc(CCO)cc3)c2C(=O)c2c([N+](=O)[O-])ccc(O)c21`, for which the AC50 was 0.7 µM (active).

On to `Nc1cc([N+](=O)[O-])cc(Cl)c1O`, for which the outcome was inactive.

With `CCOC(=O)CC(=O)C(F)(F)C(F)(F)F`, the result was inactive.

In the case of `O=S(=O)(O)CCC(F)(F)C(F)(F)C(F)(F)C(F)(F)F`, the outcome was inactive.

On to `Cc1ccc(S(=O)(=O)C(I)I)cc1`, for which the AC50 was 1.85 µM (active).

As for `NC(=O)C(F)(F)C(F)(F)C(F)(F)F`, the outcome was inactive.

Take `Cc1cnccn1`: the outcome was inactive.

Read-out in a further experiment: not listed separately
The experiment is described as follows: BSK_3C_uPAR: BioMAP Diversity Plus: 3C Assay for Urokinase-type plasminogen activator receptor (uPAR) Biomarker Activity (AID 2282998). The note with it: BioMAP 3C HUVEC, uPAR biomarker ELISA; actives raise or lower the signal. Summed up: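 Readout: ELISA for surface uPAR. System: human umbilical vein endothelial primary cells, 24 h after chemical exposure. Analysis: bidirectional fit, DMSO baseline.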
Take `OC(O)C(F)(F)C(F)(F)F`: the result was inactive.

For `Brc1nc2ccccc2s1`, the outcome was inactive.

Consider `COC(F)(C(F)F)C(F)(F)F` (stereo not drawn), for which the result was inactive.

Regarding `OCCCCC(F)(F)C(F)(F)C(F)(F)C(F)(F)F`, the outcome was inactive.

Turning to `C[C@]12CC[C@H]3C(=CCc4cc(O)ccc43)[C@@H]1CCC2=O`, the outcome was inactive.

For the molecule `O=C1C=CC(=O)N1c1ccc(Cc2ccc(N3C(=O)C=CC3=O)cc2)cc1`, the AC50 was 5.81 µM (active).

On to `O=C1c2c(O)ccc(Nc3ccc(CCO)cc3)c2C(=O)c2c([N+](=O)[O-])ccc(O)c21`, for which the concentration at half-maximal activity (AC50) is 4.7 µM (active).

Take `Nc1cc([N+](=O)[O-])cc(Cl)c1O`: the result was inactive.

As for `CCOC(=O)CC(=O)C(F)(F)C(F)(F)F`, the outcome was inactive.

Consider `O=S(=O)(O)CCC(F)(F)C(F)(F)C(F)(F)C(F)(F)F`, for which the outcome was inactive.

As for `Cc1ccc(S(=O)(=O)C(I)I)cc1`, the AC50 was 1.45 µM (active).

Consider `NC(=O)C(F)(F)C(F)(F)C(F)(F)F`, for which the result was inactive.

`Cc1cnccn1`: the outcome was inactive.

Read-out in a further experiment: not listed separately
The experiment is described as follows: BSK_3C_VCAM1: BioMAP Diversity Plus: 3C Assay for Vascular cell adhesion molecule 1 (VCAM1) Biomarker Activity (AID 2282999). The note with it: BioMAP 3C HUVEC, VCAM1 ELISA, cytokine-stimulated; actives raise or lower the signal. Summed up:
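HUVEC primary cells, 24 h compound exposure; VCAM-1 by ELISA; gain/loss of signal fitted bidirectionally vs DMSO baseline.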
In general terms: ELISA stands for enzyme-linked immunosorbent assay.
In the case of `OC(O)C(F)(F)C(F)(F)F`, the result was inactive.

Take `Brc1nc2ccccc2s1`: the outcome was inactive.

With `COC(F)(C(F)F)C(F)(F)F` (stereo not drawn), the result was inactive.

For the molecule `OCCCCC(F)(F)C(F)(F)C(F)(F)C(F)(F)F`, the outcome was inactive.

As for `C[C@]12CC[C@H]3C(=CCc4cc(O)ccc43)[C@@H]1CCC2=O`, the outcome was inactive.

On to `O=C1C=CC(=O)N1c1ccc(Cc2ccc(N3C(=O)C=CC3=O)cc2)cc1`, for which the concentration at half-maximal activity (AC50) is 7.45 µM (active).

On to `O=C1c2c(O)ccc(Nc3ccc(CCO)cc3)c2C(=O)c2c([N+](=O)[O-])ccc(O)c21`, for which the AC50 was 23.2 µM (active).

On to `Nc1cc([N+](=O)[O-])cc(Cl)c1O`, for which the outcome was inactive.

Turning to `CCOC(=O)CC(=O)C(F)(F)C(F)(F)F`, the outcome was inactive.

In the case of `O=S(=O)(O)CCC(F)(F)C(F)(F)C(F)(F)C(F)(F)F`, the result was inactive.

Consider `Cc1ccc(S(=O)(=O)C(I)I)cc1`, for which the AC50 was 3.06 µM (active).

Consider `NC(=O)C(F)(F)C(F)(F)C(F)(F)F`, for which the result was inactive.

Regarding `Cc1cnccn1`, the outcome was inactive.

Read-out in a further experiment: not listed separately
The experiment is described as follows: BSK_4H_Eotaxin3: BioMAP Diversity Plus: 4H Assay for Eotaxin 3 Biomarker Activity (AID 2283000).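 For outcome: CCL26 protein level quantified by ELISA in parallel with SRB cytotoxicity check.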 The following applies: primary human endothelial cells (HUVEC); actives raise or lower the signal. Summed up:
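Chemicals were added to human umbilical vein endothelium cultures, and Eotaxin-3 was quantified by ELISA at 24 h. Values were derived by bidirectional fitting with DMSO serving as negative control and activity baseline.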
Take `OC(O)C(F)(F)C(F)(F)F`: the result was inactive.

Turning to `Brc1nc2ccccc2s1`, the result was inactive.

Turning to `COC(F)(C(F)F)C(F)(F)F` (stereo not drawn), the outcome was inactive.

For the molecule `OCCCCC(F)(F)C(F)(F)C(F)(F)C(F)(F)F`, the result was inactive.

Take `C[C@]12CC[C@H]3C(=CCc4cc(O)ccc43)[C@@H]1CCC2=O`: the outcome was inactive.

Take `O=C1C=CC(=O)N1c1ccc(Cc2ccc(N3C(=O)C=CC3=O)cc2)cc1`: the AC50 is 6.05 µM (active).

For `O=C1c2c(O)ccc(Nc3ccc(CCO)cc3)c2C(=O)c2c([N+](=O)[O-])ccc(O)c21`, the AC50 is 9.19 µM (active).

Turning to `Nc1cc([N+](=O)[O-])cc(Cl)c1O`, the result was inactive.

Turning to `CCOC(=O)CC(=O)C(F)(F)C(F)(F)F`, the result was inactive.

For `O=S(=O)(O)CCC(F)(F)C(F)(F)C(F)(F)C(F)(F)F`, the outcome was inactive.

For `Cc1ccc(S(=O)(=O)C(I)I)cc1`, the half-maximal activity concentration (AC50) was 1.84 µM (active).

On to `NC(=O)C(F)(F)C(F)(F)C(F)(F)F`, for which the outcome was inactive.

With `Cc1cnccn1`, the result was inactive.
